# Laboratory results: the supplement of paper PMC11732987, “Enantioselective OTUD7B fragment discovery through chemoproteomics screening and high-throughput optimisation” (Communications Chemistry, 2025)
# Values without a mark were called inactive.
# How the values were obtained:
# Test in all cases: log2 ratio of Biotin-Ahx-Ub-VS probe labelling (fragment/DMSO); higher = less target engagement (more negative = stronger competition), active = hit call of the paper (q ≤ 0.05, log2 ratio ≤ -1)
# Conditions in all cases: compound concentration: 200 uM; treatment time: 3 h
# [1] = target: T1, OTUD6B (UniProt Q8N6M0)
# T1 sequence (whole entry): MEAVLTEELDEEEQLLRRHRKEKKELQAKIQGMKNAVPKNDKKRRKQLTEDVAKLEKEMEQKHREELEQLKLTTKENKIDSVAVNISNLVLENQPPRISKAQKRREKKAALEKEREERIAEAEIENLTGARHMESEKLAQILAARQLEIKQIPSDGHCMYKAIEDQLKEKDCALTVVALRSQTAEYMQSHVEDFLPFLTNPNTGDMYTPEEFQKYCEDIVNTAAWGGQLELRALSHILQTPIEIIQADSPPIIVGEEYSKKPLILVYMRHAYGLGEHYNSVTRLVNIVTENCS
# In short: (§1)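 Labelled DUBs from HEK293T lysate were NeutrAvidin-enriched, digested with LysC and trypsin, and run by diaPASEF LC-MS/MS. Before that, each 495 µg sample in Tris/CHAPS/IGEPAL buffer with protease inhibitors was treated in triplicate with fragment at 200 µM or vehicle for 3 h, then with Biotin-Ahx-Ub-VS at 0.5 µM final for 1 h. Values are average log2 ratios of fragment over vehicle by unpaired t-test, based on global-median-normalised Spectronaut label-free quantities from proteins with ≥2 unique peptides.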
# [2] = target: T2, OTUD7B (UniProt Q6GQQ9)
# T2 sequence (whole entry): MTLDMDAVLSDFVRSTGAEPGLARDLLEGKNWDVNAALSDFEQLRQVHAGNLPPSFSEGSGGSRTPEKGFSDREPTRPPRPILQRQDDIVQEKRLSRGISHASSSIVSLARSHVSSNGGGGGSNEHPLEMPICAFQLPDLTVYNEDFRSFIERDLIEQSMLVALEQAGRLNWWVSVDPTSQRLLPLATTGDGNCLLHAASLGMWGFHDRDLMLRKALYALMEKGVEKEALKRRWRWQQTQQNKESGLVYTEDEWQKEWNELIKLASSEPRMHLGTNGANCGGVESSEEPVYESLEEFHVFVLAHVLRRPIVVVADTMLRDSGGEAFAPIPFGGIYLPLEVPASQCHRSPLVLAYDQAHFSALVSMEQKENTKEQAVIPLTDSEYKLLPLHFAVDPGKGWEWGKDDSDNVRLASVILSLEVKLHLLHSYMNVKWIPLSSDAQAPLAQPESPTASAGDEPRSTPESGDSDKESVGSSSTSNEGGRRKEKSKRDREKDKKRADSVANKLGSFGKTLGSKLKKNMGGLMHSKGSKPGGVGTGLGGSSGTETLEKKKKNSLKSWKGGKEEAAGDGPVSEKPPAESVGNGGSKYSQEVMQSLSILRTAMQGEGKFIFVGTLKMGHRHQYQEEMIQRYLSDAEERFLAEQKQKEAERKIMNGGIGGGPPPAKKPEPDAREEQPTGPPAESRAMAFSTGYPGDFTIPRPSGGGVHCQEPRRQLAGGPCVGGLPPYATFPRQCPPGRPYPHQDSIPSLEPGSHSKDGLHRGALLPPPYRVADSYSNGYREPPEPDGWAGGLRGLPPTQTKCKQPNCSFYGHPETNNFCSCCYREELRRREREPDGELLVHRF
# In short: as §1
# [3] = target: PRPF8 (UniProt Q6P2Q9)
# In short: as §1
# [4] = target: T3, PSMD7 (UniProt P51665)
# T3 sequence (whole entry): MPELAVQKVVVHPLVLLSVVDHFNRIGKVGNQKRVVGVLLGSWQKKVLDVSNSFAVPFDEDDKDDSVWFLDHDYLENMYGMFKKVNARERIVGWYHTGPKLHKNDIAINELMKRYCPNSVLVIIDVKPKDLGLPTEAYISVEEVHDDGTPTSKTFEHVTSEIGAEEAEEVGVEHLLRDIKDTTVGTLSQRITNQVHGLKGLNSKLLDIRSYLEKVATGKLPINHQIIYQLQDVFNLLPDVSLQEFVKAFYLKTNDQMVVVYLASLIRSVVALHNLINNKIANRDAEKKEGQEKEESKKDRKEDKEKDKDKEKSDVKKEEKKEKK
# In short: as §1
# [5] = target: UCHL1 (UniProt P09936)
# In short: as §1
# [6] = target: T4, UCHL3 (UniProt P15374)
# T4 sequence (whole entry): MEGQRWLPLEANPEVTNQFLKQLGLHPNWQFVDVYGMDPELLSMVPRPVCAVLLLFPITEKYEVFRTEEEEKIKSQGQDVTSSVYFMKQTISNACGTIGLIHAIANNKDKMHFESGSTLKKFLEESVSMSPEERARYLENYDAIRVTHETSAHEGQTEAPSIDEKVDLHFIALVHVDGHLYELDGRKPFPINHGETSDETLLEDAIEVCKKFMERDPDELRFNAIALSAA
# In short: as §1
# [7] = target: T5, UCHL5 (UniProt Q9Y5K5)
# T5 sequence (whole entry): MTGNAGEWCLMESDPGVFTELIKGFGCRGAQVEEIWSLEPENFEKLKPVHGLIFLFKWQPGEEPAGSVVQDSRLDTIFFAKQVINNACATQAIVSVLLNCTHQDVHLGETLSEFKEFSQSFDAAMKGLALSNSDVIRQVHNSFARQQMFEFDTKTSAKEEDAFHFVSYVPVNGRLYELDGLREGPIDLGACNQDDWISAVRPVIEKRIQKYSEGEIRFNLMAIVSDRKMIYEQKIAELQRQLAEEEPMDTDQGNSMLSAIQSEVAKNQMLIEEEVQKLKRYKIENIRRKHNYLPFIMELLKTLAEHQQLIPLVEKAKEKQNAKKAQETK
# In short: as §1
# [8] = target: USP10 (UniProt Q14694)
# In short: as §1
# [9] = target: T6, USP15 (UniProt Q9Y4E8)
# T6 sequence (whole entry): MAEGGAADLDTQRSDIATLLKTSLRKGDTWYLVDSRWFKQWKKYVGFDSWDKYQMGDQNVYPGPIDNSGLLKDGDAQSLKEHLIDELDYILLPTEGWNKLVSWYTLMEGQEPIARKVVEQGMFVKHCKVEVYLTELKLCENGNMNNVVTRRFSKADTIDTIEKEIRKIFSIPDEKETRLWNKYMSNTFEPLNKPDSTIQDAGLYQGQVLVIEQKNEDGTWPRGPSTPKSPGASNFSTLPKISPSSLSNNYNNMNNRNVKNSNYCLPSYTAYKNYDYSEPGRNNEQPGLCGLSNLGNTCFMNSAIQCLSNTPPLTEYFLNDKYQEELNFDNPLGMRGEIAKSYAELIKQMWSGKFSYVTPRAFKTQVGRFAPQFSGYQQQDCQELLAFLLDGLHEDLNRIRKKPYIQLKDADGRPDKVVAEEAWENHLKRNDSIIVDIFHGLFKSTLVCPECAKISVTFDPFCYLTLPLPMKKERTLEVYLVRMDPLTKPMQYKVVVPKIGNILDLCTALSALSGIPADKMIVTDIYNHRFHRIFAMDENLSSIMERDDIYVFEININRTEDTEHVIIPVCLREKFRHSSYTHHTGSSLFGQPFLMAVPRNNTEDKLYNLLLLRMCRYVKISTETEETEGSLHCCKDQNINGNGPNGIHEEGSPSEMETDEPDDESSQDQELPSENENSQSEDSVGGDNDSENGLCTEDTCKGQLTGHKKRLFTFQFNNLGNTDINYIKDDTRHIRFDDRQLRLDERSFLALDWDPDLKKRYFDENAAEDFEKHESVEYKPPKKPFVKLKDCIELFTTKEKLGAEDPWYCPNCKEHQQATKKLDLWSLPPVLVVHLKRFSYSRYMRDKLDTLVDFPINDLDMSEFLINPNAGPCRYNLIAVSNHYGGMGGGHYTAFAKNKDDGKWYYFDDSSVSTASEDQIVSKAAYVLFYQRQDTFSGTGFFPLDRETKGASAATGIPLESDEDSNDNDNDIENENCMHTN
# In short: as §1
# [10] = target: USP16 (UniProt Q9Y5T5)
# In short: as §1
# USP16, sequence (Q9Y5T5 whole entry, looked up): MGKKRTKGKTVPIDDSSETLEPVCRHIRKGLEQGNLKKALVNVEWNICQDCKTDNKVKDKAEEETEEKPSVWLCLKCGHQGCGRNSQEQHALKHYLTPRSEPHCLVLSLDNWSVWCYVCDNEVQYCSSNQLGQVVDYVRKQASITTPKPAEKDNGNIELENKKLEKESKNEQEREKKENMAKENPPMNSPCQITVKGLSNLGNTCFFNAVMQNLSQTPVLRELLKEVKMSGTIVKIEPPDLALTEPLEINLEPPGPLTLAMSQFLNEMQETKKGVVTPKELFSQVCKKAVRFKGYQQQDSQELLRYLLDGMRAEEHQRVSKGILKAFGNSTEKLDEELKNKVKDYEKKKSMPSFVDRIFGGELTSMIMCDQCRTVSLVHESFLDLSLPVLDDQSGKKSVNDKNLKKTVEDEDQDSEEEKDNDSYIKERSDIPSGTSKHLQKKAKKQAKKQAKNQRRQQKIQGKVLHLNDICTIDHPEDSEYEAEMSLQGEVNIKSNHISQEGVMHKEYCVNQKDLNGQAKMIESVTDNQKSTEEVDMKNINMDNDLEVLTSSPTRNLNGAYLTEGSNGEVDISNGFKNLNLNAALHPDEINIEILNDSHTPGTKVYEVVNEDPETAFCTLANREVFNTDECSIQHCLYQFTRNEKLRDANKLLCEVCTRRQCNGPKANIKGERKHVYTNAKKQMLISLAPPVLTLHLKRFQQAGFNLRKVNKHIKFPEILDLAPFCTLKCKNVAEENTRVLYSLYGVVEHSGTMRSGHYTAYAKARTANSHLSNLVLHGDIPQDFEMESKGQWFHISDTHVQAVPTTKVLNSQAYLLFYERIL
# USP10, sequence (Q14694 whole entry): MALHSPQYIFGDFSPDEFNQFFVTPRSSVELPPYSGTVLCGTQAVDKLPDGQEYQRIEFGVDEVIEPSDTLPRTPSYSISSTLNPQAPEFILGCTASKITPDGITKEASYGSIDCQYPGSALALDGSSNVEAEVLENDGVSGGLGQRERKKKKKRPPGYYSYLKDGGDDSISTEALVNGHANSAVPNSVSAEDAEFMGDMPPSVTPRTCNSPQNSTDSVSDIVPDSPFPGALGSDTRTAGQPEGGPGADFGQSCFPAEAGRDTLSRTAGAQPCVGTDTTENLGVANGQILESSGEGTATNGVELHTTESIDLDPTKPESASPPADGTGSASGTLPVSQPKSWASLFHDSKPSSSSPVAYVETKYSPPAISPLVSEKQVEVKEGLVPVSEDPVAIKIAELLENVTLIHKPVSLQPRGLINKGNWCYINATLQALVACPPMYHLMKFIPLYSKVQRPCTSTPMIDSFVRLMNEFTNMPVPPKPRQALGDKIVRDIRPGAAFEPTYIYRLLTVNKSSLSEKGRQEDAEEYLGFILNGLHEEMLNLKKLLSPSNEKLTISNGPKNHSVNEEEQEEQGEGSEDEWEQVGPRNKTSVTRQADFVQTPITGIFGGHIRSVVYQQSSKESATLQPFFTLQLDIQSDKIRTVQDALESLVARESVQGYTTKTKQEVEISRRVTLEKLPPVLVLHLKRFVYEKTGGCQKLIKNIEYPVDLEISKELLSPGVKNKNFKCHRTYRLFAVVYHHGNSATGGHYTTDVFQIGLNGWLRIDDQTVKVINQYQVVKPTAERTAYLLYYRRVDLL
# UCHL1, sequence (P09936 whole entry, looked up): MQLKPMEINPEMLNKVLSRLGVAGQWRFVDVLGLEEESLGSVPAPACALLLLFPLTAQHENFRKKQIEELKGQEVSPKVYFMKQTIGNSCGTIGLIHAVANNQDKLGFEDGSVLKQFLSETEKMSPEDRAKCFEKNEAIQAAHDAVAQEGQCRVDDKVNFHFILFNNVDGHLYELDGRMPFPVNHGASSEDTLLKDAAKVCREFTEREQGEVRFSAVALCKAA
SMILES,log2 ratio of Biotin-Ahx-Ub-VS probe labelling [1],log2 ratio of Biotin-Ahx-Ub-VS probe labelling [2],log2 ratio of Biotin-Ahx-Ub-VS probe labelling [3],log2 ratio of Biotin-Ahx-Ub-VS probe labelling [4],log2 ratio of Biotin-Ahx-Ub-VS probe labelling [5],log2 ratio of Biotin-Ahx-Ub-VS probe labelling [6],log2 ratio of Biotin-Ahx-Ub-VS probe labelling [7],log2 ratio of Biotin-Ahx-Ub-VS probe labelling [8],log2 ratio of Biotin-Ahx-Ub-VS probe labelling [9],log2 ratio of Biotin-Ahx-Ub-VS probe labelling [10]
O=C(CCl)Nc1nnc(CC(F)(F)F)o1,-0.105,-0.451,0.0577,-0.157,-1.5 (active),-0.128,-0.204,-0.0274,-0.341,0.0973
O=C(CCl)N1CCC(O)(Cc2ccc(F)cc2)C1 (stereo not given),0.0617,-0.082,-0.0432,-0.209,-1.12 (active),0.0281,0.116,-0.309,-0.149,0.246
Cc1cccc(C)c1NC(=O)CCl,-0.307,-0.52,-0.0544,-0.245,-1.48 (active),0.0922,-0.309,-0.108,-0.203,-0.0305
CC1CCc2onc(CNC(=O)CCl)c2C1 (stereo not given),-0.0903,-0.588,-0.225,-0.0595,-1.33 (active),0.123,-0.175,-0.0579,-0.0914,0.406
Cc1ncsc1CCNC(=O)CCl,0.143,-0.157,0.116,0.433,-1.31 (active),0.292,-0.131,0.0995,0.22,0.106
O=C(CCl)N1CCc2sccc2C1,-0.251,-1.08 (active),0.249,-0.000885,-1.18 (active),-0.458,-0.259,-0.16,-0.737,-0.278
Cc1nnc(C(NC(=O)CCl)c2ccccc2)n1C (stereo not given),0.622,0.355,-0.283,0.357,0.102,0.364,0.534,0.157,0.629,-0.384
Cc1cccc(NC(=O)[C@@H]2CCCN2C(=O)CCl)n1,-0.319,-0.29,-0.0295,-0.254,-1.67 (active),-0.737,-0.436,-0.09,-0.215,-0.0941
Cl.O=C(CCl)N1CCn2ncc(O)c2C1,-0.223,-1.54 (active),0.218,-0.249,-1.49 (active),-0.188,-1.12 (active),-0.00467,-0.99,-0.0885
CS(=O)(=O)N1CCCN(C(=O)CCl)CC1,-0.512,-0.631,-0.104,-0.148,-1.95 (active),0.112,-0.235,-0.0225,-0.193,0.245
O=C(CCl)NC1CCC2(CC1)OCCO2,-0.272,-0.893,-0.267,-0.147,-1.25 (active),-0.0419,-0.477,-0.165,-0.308,-0.00437
COc1cc(Cl)c(C)cc1NC(=O)CCl,-0.418,-0.345,-0.193,-0.352,-1.57 (active),0.146,-0.348,-0.183,-0.24,-0.634
Cl.O=C(CCl)N1CCc2ncncc2C1,-0.0834,-0.487,0.0782,-0.0569,-0.583,0.176,-0.176,-0.322,-0.514,-0.106
O=C(CCl)N(C1=CCCCC1)C1CC1,-0.00924,-0.39,0.215,0.0445,-1.24 (active),0.218,-0.186,-0.112,-0.209,-0.193
O=C(CCl)N1CCOC(CCc2ccccc2)C1 (stereo not given),-0.215,-0.71,-0.0352,-0.432,-1.46 (active),-0.025,-0.22,-0.258,-0.374,-0.411
